Reference: the supplement of paper PMC11417369
Over roughly 25,000 sequences, “ln(normalized median fluorescence intensity)” has its median near 6.7; the highest 2% begin near 10. Many of the other results were omitted from the sample, so the highest values are more common in it than they were.

test system: PfHDP1 homeodomain (GST-tagged); test: gcPBM binding intensity (ln(normalized median fluorescence intensity)); higher = stronger DNA binding
In short: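 Binding of GST-tagged P. falciparum DNA-binding domains, expressed in E. coli and used at about 25 μg on average, was carried out for 1 h in 1× PBS containing 1% milk, 0.2 mg/ml BSA, 0.5% salmon testes DNA and 0.03% Triton X-100. The target was an Agilent 4 × 180k array of primer-extended double-stranded 36-bp intergenic genomic probes plus negative controls, read with Alexa488 anti-GST antibody at 488 nm. Binding intensity is the highest Masliner-normalised natural-log median intensity across replicate spots of either probe orientation.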

| Sequence | gcPBM binding intensity (ln) |
| --- | --- |
| GGTGCACCCATATACACACACAAATACAATGATAAA [CACACA_site1132] | 10.2 |
| ATCGCGAAGTAGCATTCACACACAGCAAAATATATA [CACACA_site9162] | 6.65 |
| TATACATACTCACCCACACACAAAAAAAAAAAAAAA [CACACA_site862] | 6.43 |
| TATAATCTAACATAATGTACATGTATATGCACTTTA [XGTACX_site369] | 8.43 |
| AATTTAATATAATGCACACATAAAAAAAAAATCAAA [CACACA_site1] | 9.95 |
| TAATATTATTATTTTACACACTTTTTTCCTTTTATC [CACACA_site2457] | 6.61 |
| TATATATATATATGTGCACACCAATTGTATGTAATA [CACACA_site3888] | 10.5 |
| TCATATGTATAAATTAGTACATATTTAATGGATATA [XGTACX_site3298] | 6.26 |
| TTTAAATTTTAATATGCACACAAAATGTTATATTAA [CACACA_site8015] | 9.9 |
| AAAAGTACAATATATATGTATGTGTATAGAATGGTT [TGCATGCA_negctrl_site76] | 7.28 |
| AATTTTATTACTTTTACACACCTATATATCATTCAT [CACACA_site7525] | 6.91 |
| AAAAATTAAATAAATTTACACACTAATAATTACATA [CACACA_site8260] | 6.3 |
| TATAAAAATGTGTATGTACACACTTTATTTTTAATA [CACACA_site2532] | 6.38 |
| CTATTTCAATTTAGTGCACACATTTTAATTTATAAG [CACACA_site2040] | 10.9 |
| ATGTCAAACATTTGCACACAAAAAAATAAAAATTAA [CACACA_site692] | 10.6 |
| TATTATATGTATTGCACACCTTCAACAACTACTTCT [CACACA_site655] | 10.6 |
| GCTTATAAGATATGCACACACAACACTTACAAAAAA [CACACA_site817] | 9.27 |
| AAAAAAAAAAAAACTAGTACATATATATAGTATGAA [XGTACX_site6279] | 6.33 |
| AATACTAAAAAGTGTACACATACATAAAAAATTGCA [CACACA_site5620] | 7.24 |
| TAAGATATAAAAAATGTGCACATTAAAGTATTAATT | 10.5 |

| Sequence | gcPBM binding intensity (ln) |
| --- | --- |
| CCTAAATTATATTATGCACACTTAAAAATATATTTA [CACACA_site5861] | 9.95 |
| ATATATATTAATTTTGTGCACAAATGGAAATGTTTG [GTGCAC_site9971] | 10.9 |
| ATATATGTAATAAATAGTACACACACACATATATAT [XGTACX_site2817] | 7.35 |
| CATTTATATAAAGAATGTACACACAGAAATGCACAC [XGTACX_site4718] | 9.03 |
| TATATGTATGTTTGTGTGCACACATAAATATTATAT | 10.5 |
| AAAAAAGAATTGTGCACACACAAAAAATGTTCATAA [CACACA_site1103] | 10.3 |
| TTAAAAAAATTAATATGTACATATATTTATATATAT [XGTACX_site5317] | 6.54 |
| TTTATATTTTTTTTTGCACACTTTAAAAAAATATAT [CACACA_site1146] | 9.29 |
| TATTCAGGTCCAATGGTGCAATATATTTTTGTAATA [GTGCAC_site9607] | 10.6 |
| TATTTTAGTAAAGGTGGTACTTTTAAGTTCATGTAT [XGTACX_site1854] | 6.23 |
| AAAGTAAATTTAAGCACACACAACGAATTTTTATAC [CACACA_site1959] | 6.84 |
| TTTTGGCTGATCAGATTTAACAAAAAAAAAAAAAAA [CACACA_negctrl_site671] | 6.06 |
| ATATTATACGCATATGTGCGCATACATTTTTTTGCA [GTGCAC_site9540] | 7.53 |
| TAAGAATAATGACATAGTACAATTTAATAGATCTAA [XGTACX_site3670] | 6.01 |
| ATGTATGCAAAAATGGTGCATATTAAATGTATAACA [GTGCAC_site9722] | 10.5 |
| ATATATAGAATGTGTACACACATATGTATTTATATA [CACACA_site810] | 6.7 |
| TATATTCATAATATTACACACGTTCATTTATTTTAA [CACACA_site2031] | 6.67 |
| CATATAAAAATGTGCACACACACACCGATATATATT [CACACA_site4940] | 10.8 |
| CATATAGTAATATATACACACACTTGTCTTGTAAAA [CACACA_site8238] | 6.54 |
| AATAATTTGGTCTTATCAAAAATTAAAAATAAATAA [XGTACX_negctrl_site430] | 6.05 |

| Sequence | gcPBM binding intensity (ln) |
| --- | --- |
| TATATATATATTTTTGCACACATTTTTTAAGGTACA [CACACA_site2145] | 10.3 |
| GTGTACAGTTTTTGCACACATATAAATAAAAAAAAG [CACACA_site3599] | 10.2 |
| TTTATGCACGCGTGCACACACATATGAAAAAAGGTA [CACACA_site3315] | 11 |
| TTTTATCTTTTTTTATTTTAATGTATTATTTTTATG [XGTACX_negctrl_site24] | 6.61 |
| GATTCATCTAAACACCGTACATATTATATATATATA [XGTACX_site6030] | 8.65 |
| AAAAAAATATATATATATATATATATATTATATATG [GTGCAC_negctrl_site654] | 6.87 |
| ATATATATATATATTACACACATGTGCAATTAAAAT [CACACA_site1778] | 10.7 |
| TTCCTCTTAATATGTGCACACTAAATTATAACATAA [CACACA_site3260] | 11.1 |
| ACATTAACATTGTTGGTGCAAAATTAATATGTTTTT [GTGCAC_site9673] | 10.7 |
| AAAAGATAATTATGCACACACACACCCAGACACAAC [CACACA_site5428] | 10.4 |
| TTTTTTTTTTTTTTTGCACACATTTTAATTATTTTT [CACACA_site341] | 9.27 |
| GTAAAGGCTATATATGTGCACATTTTTTTTTTTTTT [GTGCAC_site9925] | 10.9 |
| TGTATGTATAATTGAGTGCACAGAAAAAAAAAAGAA | 10.6 |
| ATTTTAAATGTTATGCGTACATATTAATCCTACTTA [XGTACX_site1344] | 6.69 |
| TTTTATGTTCTTAATGCACACTTATAAGTATCTTAT [CACACA_site4895] | 10.6 |
| AAAATTAAAAATAACACACACATATATATATTTATA [CACACA_site2776] | 6.54 |
| TTTATATTTAAAAGGATGCACTACAAATTCTAAATA | 7.36 |
| TTTTTTTTTTTATGTGCACACAAAAGATGCTTATAT [CACACA_site2347] | 10.7 |
